In PubChem BioAssay one finds composite z-score and z-score data, which are given here for 5 molecules.

Experiment [1] is described as follows: binders of probe aFSTL3 on microarray, primary screen, stem cell growth factor project, biochemical, small-molecule microarray, fluorescence 635/667 (AID 1064).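 Also: measures binding of the biotinylated anti-FSTL3 antibody to printed compounds.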 The note with it: higher = more signal.
Experiment [2] in a line: binders from COS7 lysate, DM2A8 probe, primary screen, torsin A project, cell lysate, small-molecule microarray, fluorescence 635/667 (AID 1065). The following applies: higher = more signal, COS7 lysate expressing mutant human TOR1A.
Experiment [3] can be described thus: binders of probe aFGF2 on microarray, primary screen, stem cell growth factor project, biochemical, small-molecule microarray, fluorescence 635/667 (AID 1067).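 Also: measures binding of biotinylated aFGF2 protein to printed compounds on slides; z-score merges feature fluorescence and signal-to-noise across triplicate slides.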 The following applies: higher = more signal.
A short description of experiment [4]: binders of probe aFGF10 on microarray, primary screen, stem cell growth factor project, biochemical, small-molecule microarray, fluorescence 635/667 (AID 1071).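 Also: score merges 667 nm spot intensity and signal to noise from triplicate slides.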 The note with it: higher = more signal.
Experiment [5] concerns the target Neurogenic locus notch homolog protein 2 (Homo sapiens) (UniProt Q04721). The experiment in a line: Notch2 binders on small-molecule microarrays, primary screen, biochemical, small-molecule microarray, 635 nm fluorescence, stem cell growth factors (AID 1073). The following applies: Notch2 binding, higher = more signal.
Experiment [6] has as its target Pro-neuregulin-1, membrane-bound isoform (Homo sapiens) (UniProt Q02297). The experiment in a line: NRG1 binders on small-molecule microarrays, primary screen, psychiatric disease protein project, biochemical, small-molecule microarray, fluorescence 635/667 (AID 1075).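 Also: score combines 667 nm spot fluorescence with signal to noise.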 The note with it: NRG1 binding, 635 nm fluorescence, higher = more signal.
Experiment [7] concerns Neuregulin-1 EGF-like domain. Kind of experiment: binders of neuregulin-1 EGF-like domain, primary screen, biochemical, small-molecule microarray, 635 nm fluorescence (AID 1081).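 Also: binding of the protein to compounds printed on small-molecule microarray slides.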 The note with it: small-molecule microarray binding, higher = more signal.
The nature of experiment [8]: FRG1 promoter luciferase signal modulators, primary screen, FRG1 inhibition for FSHD, cell-based, C2C12 myotubes, firefly/Renilla luciferase, luminescence (AID 1084). The note with it: higher = more signal, called active from +8 up or from −8 down.
The nature of experiment [9]: binders of probe aFST on microarray, primary screen, stem cell growth factor project, biochemical, small-molecule microarray, fluorescence 635/667 (AID 1086).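 Also: score merges 667 nm fluorescence with signal-to-noise of each printed compound spot.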 The note with it: higher = more signal.
Experiment [10] can be described thus: binders of probe aHhip on microarray, primary screen, stem cell growth factor project, biochemical, small-molecule microarray, fluorescence 635/667 (AID 1087).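 Also: score merges spot fluorescence at 667nm with spot signal to noise ratio.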 The note with it: higher = more signal.
The test system of experiment [11] is PRMT1 (protein arginine N-methyltransferase 1). The experiment in a line: PRMT1 binders on small-molecule microarrays, primary screen, biochemical, small-molecule microarray, 635 nm fluorescence (AID 1088).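 Also: binding of Prmt1 protein to compounds spotted on small-molecule microarray slides.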 The following applies: small-molecule microarray binding, higher = more signal.
A short description of experiment [12]: yeast growth modulation, basal conditions, primary screen, YJM789 clinical isolate, OD600, 24 h (AID 1089).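 Also: growth of clinical yeast isolate S. cerevisiae YJM 789 seeded 1000 cells per well; test concentration not given here.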 The note with it: S. cerevisiae YJM789 growth, higher = more signal, called active from +8 up or from −8 down.
Experiment [13] in a line: fission yeast growth modulation, primary screen, strain 972, OD600, 24 h, no modulator (AID 1090).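 Also: basal condition with compound alone and no growth modifier present; test concentration not given here.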 The note with it: S. pombe 972 growth, higher = more signal, called active from +8 up or from −8 down.
Experiment [14] in a line: S. cerevisiae growth modulation with rapamycin, primary screen, strain BY4716, OD600, 96 h (AID 1091). Also: test concentration not given here. The note with it: higher = more signal, called active from +8 up or from −8 down.
The target in experiment [15] is Torsin-1A-interacting protein 2 (Homo sapiens) (UniProt Q8NFQ8). The experiment in a line: LULL1 binders on small-molecule microarray, primary screen, cell lysate, human LULL1 lysate, 635/667 nm fluorescence (AID 1092).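 Also: probe is lysate of COS7 cells overexpressing human LULL1; score merges per-feature 667 nm fluorescence with signal-to-noise.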 The following applies: hLULL1 lysate binding, 635 nm fluorescence, higher = more signal.
Chain of Torsin-1A-interacting protein 2 (Homo sapiens) (Q8NFQ8 whole entry, looked up): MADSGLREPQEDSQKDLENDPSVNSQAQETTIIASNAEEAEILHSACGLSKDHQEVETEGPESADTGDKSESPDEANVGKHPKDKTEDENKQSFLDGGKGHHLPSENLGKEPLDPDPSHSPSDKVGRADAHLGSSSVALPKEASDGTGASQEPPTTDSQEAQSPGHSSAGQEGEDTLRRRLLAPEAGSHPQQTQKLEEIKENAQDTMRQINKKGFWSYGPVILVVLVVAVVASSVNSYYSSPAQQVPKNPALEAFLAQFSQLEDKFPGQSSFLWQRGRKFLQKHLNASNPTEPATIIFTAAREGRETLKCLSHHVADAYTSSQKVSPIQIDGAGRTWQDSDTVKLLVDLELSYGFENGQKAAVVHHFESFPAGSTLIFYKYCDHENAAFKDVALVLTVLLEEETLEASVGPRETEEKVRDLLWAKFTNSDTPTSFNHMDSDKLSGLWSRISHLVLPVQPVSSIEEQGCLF
A short description of experiment [16]: E. coli growth modulation, two-sided OD650, primary screen, E. coli filamentation project, strain DRC41, 24 h (AID 1093).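 Also: MC1000 strain lacking acrAB efflux and sulA so SOS filamentation is blocked; test concentration not given here.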 The following applies: OD650, 24 h, higher = more signal, called active from +8 up or from −8 down.
Experiment [17] in a line: small-molecule microarray binders of probe aLefty2, primary screen, biochemical, biotinylated probe, 635/667 nm fluorescence (AID 1094).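 Also: score merges spot fluorescence near 667 nm with spot signal-to-noise ratio.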 The following applies: higher = more signal.
The test system of experiment [18] is Noggin (protein binding on small-molecule microarray). Kind of experiment: Noggin binders on small-molecule microarray, primary screen, biochemical, 635/667 nm fluorescence (AID 1095).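 Also: score merges 667 nm feature fluorescence with signal to noise over triplicate slides.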 The following applies: 635 nm fluorescence, higher = more signal.
For experiment [19], the target named is Neurogenic locus notch homolog protein 3 (Homo sapiens) (UniProt Q9UM47). Kind of experiment: NOTCH3 binders on small-molecule microarray, primary screen, biochemical, 635/667 nm fluorescence (AID 1096). The following applies: NOTCH3 binding, 635 nm fluorescence, higher = more signal.
Experiment [20] can be described thus: small-molecule microarray binders of probe aEGFR, primary screen, biochemical, biotinylated probe, 635/667 nm fluorescence (AID 1097).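 Also: probe is a biotinylated anti-EGFR antibody binding compounds printed on slides; score combines fluorescence near 667 nm and signal to noise of each spot.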 The following applies: higher = more signal.

Molecules are shown by their SMILES. Calls of active or inactive are those of the source.

Chain of Neurogenic locus notch homolog protein 2 (Homo sapiens) (Q04721 whole entry, looked up, canonical isoform): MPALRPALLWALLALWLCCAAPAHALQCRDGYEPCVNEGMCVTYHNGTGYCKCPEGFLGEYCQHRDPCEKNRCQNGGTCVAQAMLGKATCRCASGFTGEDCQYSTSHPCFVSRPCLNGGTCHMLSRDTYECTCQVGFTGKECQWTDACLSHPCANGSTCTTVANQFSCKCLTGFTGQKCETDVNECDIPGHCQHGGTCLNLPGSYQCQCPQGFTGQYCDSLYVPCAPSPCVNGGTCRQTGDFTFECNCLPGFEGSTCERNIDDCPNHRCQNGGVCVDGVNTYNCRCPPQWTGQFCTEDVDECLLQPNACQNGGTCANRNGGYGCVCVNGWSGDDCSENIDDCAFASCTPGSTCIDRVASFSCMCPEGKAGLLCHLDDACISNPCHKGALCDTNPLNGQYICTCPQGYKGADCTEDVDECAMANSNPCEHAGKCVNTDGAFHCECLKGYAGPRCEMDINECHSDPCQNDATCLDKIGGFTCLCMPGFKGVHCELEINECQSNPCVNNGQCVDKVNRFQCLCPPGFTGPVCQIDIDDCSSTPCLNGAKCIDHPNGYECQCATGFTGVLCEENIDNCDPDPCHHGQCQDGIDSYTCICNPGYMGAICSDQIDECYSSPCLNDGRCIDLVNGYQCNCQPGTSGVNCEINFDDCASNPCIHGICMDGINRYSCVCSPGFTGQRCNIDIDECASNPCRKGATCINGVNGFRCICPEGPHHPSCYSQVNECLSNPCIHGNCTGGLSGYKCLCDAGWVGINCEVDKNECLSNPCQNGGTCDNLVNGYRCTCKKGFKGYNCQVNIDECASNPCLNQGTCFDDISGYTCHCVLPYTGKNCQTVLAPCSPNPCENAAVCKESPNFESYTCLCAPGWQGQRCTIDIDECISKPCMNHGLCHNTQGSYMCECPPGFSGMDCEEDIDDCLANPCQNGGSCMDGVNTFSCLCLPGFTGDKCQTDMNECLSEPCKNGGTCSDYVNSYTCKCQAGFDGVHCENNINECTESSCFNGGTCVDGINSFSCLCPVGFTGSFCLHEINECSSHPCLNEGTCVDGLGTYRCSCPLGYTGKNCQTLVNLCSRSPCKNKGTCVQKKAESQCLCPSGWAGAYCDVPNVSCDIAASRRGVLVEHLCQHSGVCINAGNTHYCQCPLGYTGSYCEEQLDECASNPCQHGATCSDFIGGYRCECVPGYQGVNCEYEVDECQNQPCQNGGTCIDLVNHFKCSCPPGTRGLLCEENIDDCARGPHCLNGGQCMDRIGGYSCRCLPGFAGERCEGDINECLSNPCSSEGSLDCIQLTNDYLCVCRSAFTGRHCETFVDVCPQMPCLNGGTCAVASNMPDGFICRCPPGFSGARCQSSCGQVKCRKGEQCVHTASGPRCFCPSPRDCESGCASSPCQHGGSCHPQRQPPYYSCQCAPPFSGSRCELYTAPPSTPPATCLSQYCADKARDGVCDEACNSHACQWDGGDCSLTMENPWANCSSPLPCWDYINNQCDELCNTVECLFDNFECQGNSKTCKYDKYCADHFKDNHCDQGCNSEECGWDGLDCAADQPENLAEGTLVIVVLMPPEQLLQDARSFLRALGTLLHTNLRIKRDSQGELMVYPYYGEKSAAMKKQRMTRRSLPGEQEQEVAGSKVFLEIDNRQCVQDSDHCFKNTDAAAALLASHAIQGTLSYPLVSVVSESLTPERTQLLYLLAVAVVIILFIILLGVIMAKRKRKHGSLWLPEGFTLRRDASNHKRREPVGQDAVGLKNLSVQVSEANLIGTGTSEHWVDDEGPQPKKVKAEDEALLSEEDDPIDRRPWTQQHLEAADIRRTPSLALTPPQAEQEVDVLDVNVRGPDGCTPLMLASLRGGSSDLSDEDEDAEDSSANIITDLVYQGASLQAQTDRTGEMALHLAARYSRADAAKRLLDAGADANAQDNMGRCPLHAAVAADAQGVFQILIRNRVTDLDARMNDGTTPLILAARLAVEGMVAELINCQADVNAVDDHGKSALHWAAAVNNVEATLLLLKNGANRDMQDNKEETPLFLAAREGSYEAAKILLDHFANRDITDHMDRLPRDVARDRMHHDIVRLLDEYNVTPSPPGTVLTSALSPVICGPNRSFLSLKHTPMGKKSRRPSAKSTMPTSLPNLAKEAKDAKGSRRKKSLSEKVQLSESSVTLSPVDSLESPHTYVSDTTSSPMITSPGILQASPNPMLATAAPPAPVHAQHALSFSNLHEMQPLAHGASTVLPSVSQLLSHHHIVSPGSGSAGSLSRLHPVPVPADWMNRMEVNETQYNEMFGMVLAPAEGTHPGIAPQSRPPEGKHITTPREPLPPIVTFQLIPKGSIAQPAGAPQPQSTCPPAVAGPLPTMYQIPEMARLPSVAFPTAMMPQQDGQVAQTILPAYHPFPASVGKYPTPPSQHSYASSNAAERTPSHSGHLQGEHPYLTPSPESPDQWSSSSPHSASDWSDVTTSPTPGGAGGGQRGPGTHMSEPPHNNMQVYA
Chain of Pro-neuregulin-1, membrane-bound isoform (Homo sapiens) (Q02297 whole entry, looked up, the tested form may be a part, canonical isoform): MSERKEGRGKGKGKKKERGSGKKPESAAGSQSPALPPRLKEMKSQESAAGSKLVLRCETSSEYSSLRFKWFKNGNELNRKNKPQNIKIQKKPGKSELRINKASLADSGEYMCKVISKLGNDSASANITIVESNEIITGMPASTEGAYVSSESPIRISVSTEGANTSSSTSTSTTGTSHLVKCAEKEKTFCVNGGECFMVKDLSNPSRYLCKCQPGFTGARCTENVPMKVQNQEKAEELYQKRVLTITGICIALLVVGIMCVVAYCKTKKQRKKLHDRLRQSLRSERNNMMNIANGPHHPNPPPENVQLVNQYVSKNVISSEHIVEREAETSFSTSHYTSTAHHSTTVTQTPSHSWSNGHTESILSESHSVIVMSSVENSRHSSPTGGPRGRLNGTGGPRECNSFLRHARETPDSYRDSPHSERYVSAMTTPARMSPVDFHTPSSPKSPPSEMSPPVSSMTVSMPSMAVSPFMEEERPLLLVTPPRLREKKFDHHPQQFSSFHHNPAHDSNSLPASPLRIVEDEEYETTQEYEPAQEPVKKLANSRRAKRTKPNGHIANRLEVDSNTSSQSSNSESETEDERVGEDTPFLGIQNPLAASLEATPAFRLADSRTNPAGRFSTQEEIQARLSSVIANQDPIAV

Consider `CC1CC/C=C\[C@H]2OC34C=CCN(c5ccc(Cl)cc5)C(=O)[C@H]3N(CCCCCCO)C(=O)[C@]4(C)C2C(=O)O1` (stereo not given in full), for which the composite z-score in experiment [1] is -0.147; in experiment [2], -0.965; in [3] it was -0.176; in [4], -0.219; in experiment [5], -0.705; in experiment [6], 0.639. Further, the composite z-score in experiment [7] is 1.52; in [9], -0.56; in [10], -0.204; in experiment [11], -0.106; in experiment [15], 0.995; in experiment [17], -0.233. Moreover, the figures for the composite z-score in experiment [18], in [19] and in [20] were -0.914, -0.277 and -0.314, respectively. Besides, the z-score is 0.975 (inactive) in experiment [8]; -0.0412 (inactive) in experiment [12]; -0.884 (inactive) in experiment [13]; 0.187 (inactive) in experiment [14]; 0.206 (inactive) in experiment [16].

For the molecule `CN(C)CCCC[C@@H]1NC(=O)[C@@H]2C[C@H](C(=O)NCCCCCCNC(=O)CS)[C@H](c3ccc(O)cc3)N2C1=O`, the composite z-score is -0.195 in experiment [1]; 0.991 in experiment [2]; -0.0959 in experiment [3]; 0.204 in experiment [4]; 0.262 in experiment [5]; 0.133 in experiment [6]. Also, the composite z-score was 0.975 in experiment [7]; -0.114 in experiment [9]; -0.0645 in [10]; 1.33 in experiment [11]; 2.79 in experiment [15]; -0.269 in experiment [17]. In addition, the results for the composite z-score in experiment [18], in experiment [19] and in experiment [20] were 1.13, 0.65 and 0.123, respectively. Besides, the z-score in experiment [8] was 0.133 (inactive); in experiment [12], -0.378 (inactive); in [13] it was -0.472 (inactive); in experiment [14] it was 0.0236 (inactive); in experiment [16], -0.744 (inactive).

`Cc1ccc(S[C@]2(C(=O)NCc3ccccc3)CC(=O)N(Cc3ccccc3C(F)(F)F)[C@@H]2c2ccc(CO)cc2)cc1`: the composite z-score in experiment [1] was 0.563; in [2], -0.355; in experiment [3], -0.105; in [4], -0.659; in [5], -1.44; in [6] it was 0.642. Further, the composite z-score is -1.08 in [7]; -0.633 in experiment [9]; -0.204 in experiment [10]; 0.884 in experiment [11]; 1.05 in experiment [15]; -0.154 in [17]. For the same molecule, the results for the composite z-score in experiment [18], in [19] and in experiment [20] were -1.16, -0.64 and -0.272, respectively. Also, the z-score in experiment [8] is -1.92 (inactive); in [12], -1.61 (inactive); in [13], 0.447 (inactive); in [14], -0.417 (inactive); in experiment [16], 0.837 (inactive).

On to `[N-]=[N+]=Nc1ccccc1C[C@]1(C(=O)N2CCOCC2)N=C(c2ccc(OCCCO)cc2)O[C@H]1c1ccccc1N=[N+]=[N-]`, for which the composite z-score is -0.214 in [1]; 1.05 in experiment [2]; 0.119 in [3]; 0.499 in experiment [4]; 1.5 in experiment [5]; 1.68 in experiment [6]. Besides, the composite z-score is 1.36 in experiment [7]; 1.53 in [9]; -0.0237 in experiment [10]; 1.53 in [11]; 3.39 in [15]; 0.166 in experiment [17]. The composite z-score in experiment [18] is 1.61; in experiment [19], 1.04; in experiment [20], -0.0211. Moreover, the z-score in experiment [8] is -2.32 (inactive); in [12], -3.46 (inactive); in experiment [13], -10.9 (active); in experiment [14] it was 2.91 (inactive); in experiment [16] it was 1.2 (inactive).

For `CCOC(=O)C1=CC[C@@H](c2ccc(OC)cc2)N(S(=O)(=O)c2ccc(C)cc2)[C@H]1CC`, the composite z-score is -0.295 in experiment [1]; 0.495 in [2]; -0.067 in experiment [3]; 0.398 in experiment [4]; 1.66 in experiment [5]; 1.13 in experiment [6]. In addition, the composite z-score in [7] was 1.11; in [9], 1.14; in experiment [10], -0.0645; in [11], 1.56; in [15], 3.05; in experiment [17] it was 0.0319. For the same molecule, the composite z-score was 0.0635 in [18], 1.08 in experiment [19] and -0.0157 in [20]. Besides, the z-score in experiment [8] was -3.47 (inactive); in experiment [12] it was -1.48 (inactive); in experiment [13], 0.971 (inactive); in experiment [14], 0.879 (inactive); in experiment [16] it was 0.66 (inactive).
